Results on 91 compounds are retold here after PubChem BioAssay AID1445 (SRMLSC, 2008).

The structures appear in SMILES notation. In all, about 220,000 compounds went through this assay and about 910 (0.41%) were called active. The entries come from a sample that favours actives as a whole. Results with a measured potency or affinity are listed apart. Values without a mark were called inactive.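 The calls were made as follows: active = primary inhibition above the hit cutoff, then over 50% inhibition at one or more dose response concentrations (cut at about 23% in these data, passing the limit was not always enough); inconclusive = conflicting primary data, or primary hits not chosen for dose response; inactive = low primary inhibition, or under 50% at every dose.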

The target in this experiment is Aminopeptidase N (Plasmodium falciparum (isolate 3D7)) (UniProt O96935). As to the kind of experiment: P. falciparum M1AAP inhibitors, biochemical, fluorogenic H-Leu-NHMec substrate, 1536-well (AID 1445).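 Also: plate controls were DMSO full reaction for no effect and no enzyme background for full effect.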 The following applies: recombinant M1AAP, H-Leu-NHMec fluorogenic kinetic assay; at 30 µM, hits give high values unless noted.
Aminopeptidase N (Plasmodium falciparum (isolate 3D7)), sequence (O96935 whole entry, looked up): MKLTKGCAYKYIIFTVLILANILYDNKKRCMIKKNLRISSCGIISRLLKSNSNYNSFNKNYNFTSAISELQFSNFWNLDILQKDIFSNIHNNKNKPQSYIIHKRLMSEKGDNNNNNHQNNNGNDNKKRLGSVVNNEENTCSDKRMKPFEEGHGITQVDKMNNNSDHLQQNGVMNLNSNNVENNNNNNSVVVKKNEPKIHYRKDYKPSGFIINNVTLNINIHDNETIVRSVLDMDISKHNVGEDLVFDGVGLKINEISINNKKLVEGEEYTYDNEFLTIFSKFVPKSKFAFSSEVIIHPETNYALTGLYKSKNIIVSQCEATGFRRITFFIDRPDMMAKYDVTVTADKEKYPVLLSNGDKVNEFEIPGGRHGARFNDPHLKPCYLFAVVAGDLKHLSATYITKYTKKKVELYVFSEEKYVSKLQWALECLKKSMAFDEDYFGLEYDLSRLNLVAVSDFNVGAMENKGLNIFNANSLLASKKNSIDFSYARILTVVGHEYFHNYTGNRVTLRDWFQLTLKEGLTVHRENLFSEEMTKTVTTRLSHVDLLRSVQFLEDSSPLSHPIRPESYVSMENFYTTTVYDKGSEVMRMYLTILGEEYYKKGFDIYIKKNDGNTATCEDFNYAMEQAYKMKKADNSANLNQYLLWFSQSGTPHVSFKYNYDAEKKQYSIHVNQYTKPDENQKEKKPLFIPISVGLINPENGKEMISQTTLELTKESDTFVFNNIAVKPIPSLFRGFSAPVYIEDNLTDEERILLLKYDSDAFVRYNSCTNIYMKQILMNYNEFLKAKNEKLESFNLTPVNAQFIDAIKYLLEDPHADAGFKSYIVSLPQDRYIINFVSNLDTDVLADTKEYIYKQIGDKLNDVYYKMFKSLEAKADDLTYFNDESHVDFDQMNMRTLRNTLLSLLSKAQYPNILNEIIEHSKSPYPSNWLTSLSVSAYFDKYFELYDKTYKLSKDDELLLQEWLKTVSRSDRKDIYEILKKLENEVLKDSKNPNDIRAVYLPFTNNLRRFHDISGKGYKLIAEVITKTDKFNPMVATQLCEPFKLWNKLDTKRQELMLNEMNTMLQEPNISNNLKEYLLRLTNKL
For the compound `CCOC(=O)C1=C2NC(=O)c3ccccc3N2C(=O)C1`, the inhibition – broadly, the drop in the measured response relative to a control, in per cent – was 7.37%.

Consider `O=C(COc1ccc(Br)cc1CO)Nc1ccccc1`, for which the inhibition is 9.17%.

For `C=CCNC(=S)N1CCC(C(=O)c2ccc(OC)cc2)CC1`, the inhibition was 8.35%.

Turning to `CCOC(Cn1c(SCc2cc(C(C)=O)ccc2OC)nc2ccccc2c1=O)OCC`, the inhibition was 2.96%.

Take `CC1=NN(c2nc(-c3ccc(C)cc3)cs2)C(=O)C1N=Nc1cccc(O)c1` (stereo unspecified): the inhibition is 6.79%.

Regarding `COc1ccc(S(=O)(=O)NCCC(C)C)cc1OC`, the inhibition was -0.02%.

With `COC(=O)c1c(N2C(=O)Nc3ccccc3N2O)sc2c1CCCC2`, the inhibition is 9.84%.

Take `COc1cccc(OC)c1C(=O)Nn1c(-c2cccs2)nc2ccccc2c1=O`: the inhibition was 1.67%.

Consider `CCCn1c(=N)c(C(=O)NCC2CCCO2)cc2c(=O)n3cccc(C)c3nc21` (stereo unspecified), for which the inhibition is 7.23%.

Consider `CCCCC(CC)CNC(=O)c1cccs1` (stereo unspecified), for which the inhibition was -3.27%.

Regarding `N#Cc1c(NC(=O)CCN2C(=O)c3ccccc3C2=O)oc(-c2ccccc2)c1-c1ccccc1`, the inhibition was 5.82%.

On to `COc1ccc(/C=C/C(=O)c2ccccc2)c(OC)c1`, for which the inhibition is 10.2%.

Turning to `CCOc1cc(C(N)=O)cc(Br)c1OC`, the inhibition is -3.95%.

For the compound `Cc1cc[n+](-c2nc3ccccc3nc2C(=C=[N-])C#N)cc1`, the inhibition is 4.51%.

As to `Cc1ccccc1OCC(=O)NNC(=O)Nc1ccccc1`, the inhibition is 11.5%.

`Cc1cccc(C)c1-n1cccc1/C=C1\SC(=S)N(c2cccc(C(=O)O)c2)C1=O`: the inhibition is 6.85%.

Turning to `COCCNC(=O)CN(C(=O)Cn1nnc2ccccc21)c1ccccc1`, the inhibition is 6.84%.

Regarding `Cc1cccc(NC(=O)N(Cc2cc3cc(C)cc(C)c3[nH]c2=O)CC2COCCO2)c1` (stereo unspecified), the inhibition was 2.91%.

Turning to `CCOC(=O)c1cnc(Nc2nc3ccccc3o2)nc1C`, the inhibition was 0.38%.

In the case of `NC(CC(=O)O)c1ccc(F)cc1` (stereo unspecified), the inhibition is 0.38%.

For `COC(=O)CSC1=C(C#N)C(c2ccc(C(C)C)cc2)CC(=O)N1` (stereo unspecified), the inhibition is 23.7% (active).

For the compound `CC(=O)N1CCN(c2ccc(NC(=O)c3ccc(Br)o3)cc2Cl)CC1`, the inhibition was 4.42%.

In the case of `COc1ccccc1C(=O)Nn1c(C2CCC2)nc2ccccc2c1=O`, the inhibition is 28.5%.

Consider `CCc1ccc(NC(=O)COc2ccc(/C=C(/C#N)c3nc4ccccc4[nH]3)cc2OC)cc1`, for which the inhibition was 11%.

Consider `CCCCCc1nc2sc3c(c2c(=O)n1NC(=O)c1ccc([N+](=O)[O-])cc1)CC(C)(C)OC3`, for which the inhibition is 4.81%.

As for `CCC1CCCCN1C(=S)NC(=O)c1ccc([N+](=O)[O-])cc1` (stereo unspecified), the inhibition was 5.65%.

Turning to `COc1cc(/C=N/NC(=O)c2cccnc2)ccc1OCC(=O)Nc1c(C)cc(C)cc1C`, the inhibition was 5.36%.

`O=c1sc(/C=N/Nc2ccccc2)c(Cl)n1Cc1ccccc1`: the inhibition was -3.08%.

For the compound `C#CCN1C(=O)S/C(=C/c2cc(C)n(CC)c2C)C1=O`, the inhibition is 9.33%.

On to `Cc1sc2ncn(CC(=O)N3CCOCC3)c(=O)c2c1-c1ccccc1`, for which the inhibition is 22.3%.

For the compound `Cc1ccc(OCC(=O)N2CCN(c3nnc(-c4ccc(C)cc4)c4ccccc34)CC2)cc1`, the inhibition was 14.1%.

Consider `Cc1c(O)c(CN2CCCCC2)cc2c1oc(=O)c1ccccc12`, for which the inhibition was 1.46%.

Consider `Cc1cccc(-n2cc(CN(C)Cc3nccn3C)c(-c3cccc(F)c3)n2)c1`, for which the inhibition was 4.73%.

For the compound `O=c1c2ccccc2nc(SCc2cn3ccsc3n2)n1-c1ccccc1`, the inhibition is 14.2%.

On to `Cc1nc(NCc2ccccc2)sc1C(=O)Nc1ccccc1`, for which the inhibition is -1.78%.

For `CSc1cccc(NCc2ccc([N+](=O)[O-])cc2)c1`, the inhibition is 7.42%.

Take `c1cncc(Cc2cc3ccccc3[nH]2)c1`: the inhibition was 4.4%.

With `CCOC(=O)C1=C(C)N(c2ccc(OC)cc2)C(=O)/C1=C\c1ccc(O)c(OCC)c1`, the inhibition was 4.43%.

Take `NC(=O)c1nnsc1Sc1c(C(N)=O)nnn1-c1cccc(N)c1`: the inhibition is 4.16%.

In the case of `O=C1OCC2=C1C(c1ccccc1)CC(=O)N2c1ccccc1` (stereo unspecified), the inhibition is 5.38%.

As for `CC(C)CN(C(=O)COC(=O)c1ccccc1Sc1ccccc1C#N)C1CCS(=O)(=O)C1` (stereo unspecified), the inhibition was -1.64%.

Turning to `COc1ccc(NC(=O)C2C3C=CC(C3)C2C(=O)NCc2ccco2)cc1` (stereo unspecified), the inhibition is 4.82%.

Take `O=C(CSc1ncc(C(F)(F)F)cc1Cl)NCC1CCCO1` (stereo unspecified): the inhibition was 0.4%.

`CN1CCN(CC(=O)NC2CCCCC2)CC1`: the inhibition was -3.84%.

For `CC(=O)c1cc(-c2ccccc2)n(CC(=O)NC(C)(C)C)c1C`, the inhibition was 5.46%.

As to `O=C(Cc1nn[nH]n1)NCc1ccccc1Cl`, the inhibition was 1.85%.

With `O=C(CCNS(=O)(=O)c1cccc2nsnc12)NCc1ccco1`, the inhibition was 3.34%.

For the compound `Cn1cc(/C=N/NC(=O)c2cc3cc(Br)ccc3o2)c2ccccc21`, the inhibition is 4.78%.

`COc1ccc(C2CC(=O)C(C=NCCN3CCN(C(=S)Nc4ccccc4)CC3)=C(O)C2)cc1OC` (stereo unspecified): the inhibition was 12.8%.

`O=C1NCCCC1C(=O)N/N=C/c1ccccc1O` (stereo unspecified): the inhibition was 9.72%.

`CCOC(=O)c1sc2nc3c(SCC(=O)O)cc(C(=O)c4ccccc4O)cn3c(=O)c2c1C`: the inhibition is 9.02%.

As for `O=C(N/N=C(/CC(=O)c1cccs1)C(F)(F)F)c1ccc(O)cc1`, the inhibition is 30.4%.

As for `CCCc1n(CC(O)COCc2ccccc2)c2ccccc2[n+]1C` (stereo unspecified), the inhibition is 6.5%.

Regarding `COc1ccc(NC(=S)NNc2ccc([N+](=O)[O-])cc2S(=O)(=O)Nc2ccc(C)cc2C)cc1`, the inhibition was 5.53%.

With `Cc1nn(CCS(=O)(=O)c2ccc(Cl)cc2)c(C)c1Br`, the inhibition is 0.55%.

Turning to `CCCCN(CC)CCCNC(=O)c1cc2cc3ccc(OC)cc3nc2o1`, the inhibition was 29.5%.

For `Cc1ccc(NC(=O)CN(C)CC(=O)Nc2ccccc2Oc2ccccc2)cc1`, the inhibition is -4.16%.

With `Cc1cccc(C)c1OCC(=O)NCc1nnc(SCC(=O)NC2CCCCC2C)n1C` (stereo unspecified), the inhibition was 24.1% (active).

`COc1ccccc1N1CCN(c2nc3ccccc3nc2C(C#N)C(=O)OC(C)C)CC1` (stereo unspecified): the inhibition is 1.03%.

With `Cc1nc2sc3c(c2c(=O)n1/N=C/c1cccnc1)CCCC3`, the inhibition was 2.58%.

As for `C=CCN=C1S/C(=C\c2ccc(Cl)cc2)C(=O)N1CC=C`, the inhibition is 3.89%.

Take `Cc1ccc(-c2nc3ccccc3c(=O)n2NC(=O)c2cccs2)cc1`: the inhibition was 5.47%.

Take `CCC(C)(C)NC(=O)C(c1ccc(C)o1)N(C(=O)c1csnn1)c1cccc(F)c1` (stereo unspecified): the inhibition is 1.56%.

Take `CCOc1ccccc1N(C(=O)Nc1ccc(Cl)cc1)C1=NCCS1`: the inhibition is -3.04%.

Consider `C=CCn1c(SCC(=O)NC23CC4CC(CC(C4)C2)C3)nc2cc(C(=O)O)ccc2c1=O`, for which the inhibition was 2.59%.

As for `c1ccc(-c2nc3nc4ccccc4nc3n2CC2CCCO2)cc1` (stereo unspecified), the inhibition is 15.8%.

Consider `COc1ccc(C2c3[nH]c4ccccc4c3CCN2C(=O)c2ccc(=O)n(C)n2)c(F)c1` (stereo unspecified), for which the inhibition was -6.53%.

Consider `CC(C)(C)NC(=O)COc1ccccc1C#N`, for which the inhibition was -0.28%.

In the case of `COc1ccc(/C=N/N=C2/NC(=O)C(CC(=O)NC(C)C)S2)cc1` (stereo unspecified), the inhibition is 10.2%.

For the compound `CN(C)/C=C(\C=O)c1onc(-c2ccccc2Cl)c1C#N`, the inhibition was 6.68%.

Consider `Cc1csc(SCC(=O)Nc2cccc(S(=O)(=O)N3CCOCC3)c2)n1`, for which the inhibition was 0%.

Regarding `COC(=O)c1cc2sccc2n1CC(=O)N(C)c1ccccc1`, the inhibition was 4.58%.

In the case of `COc1ccc(C2/C=C\CN(Cc3ccco3)CC(=O)N2Cc2ccc(F)cc2)cc1` (stereo unspecified), the inhibition is 4.94%.

With `COc1ccc(NS(=O)(=O)c2ccc(C)cc2)c([N+](=O)[O-])c1`, the inhibition is 3.88%.

In the case of `Cc1cccc(-c2c3c(=O)n(C)c(=O)n(C)c3cn2C(C)(C)C)c1`, the inhibition was 7.14%.

In the case of `O=C(Nc1cccc(-c2cn3cccnc3n2)c1)c1ccc(Br)o1`, the inhibition is 2.48%.

On to `COc1ccc(N/C(C)=C2/C(=O)C(=O)N(CCO)C2c2ccc(Br)cc2)cc1` (stereo unspecified), for which the inhibition was 7.27%.

With `Cc1noc(NC(=O)c2cccc(C(F)(F)F)c2)c1Cl`, the inhibition is 1.44%.

`CC/C(C)=C1\SC(N2CCN(c3cccc(C(F)(F)F)c3)CC2)=NC1=O`: the inhibition is -4.38%.

For `O=C1CCCc2c1nc(-c1ccc(F)cc1)n2O`, the inhibition was 0.92%.

On to `COc1ccc(-n2c(NC(=O)c3ccco3)c(C#N)c3nc4ccccc4nc32)cc1`, for which the inhibition was 3.92%.

For the compound `CCOc1ccc(S(=O)(=O)Nc2cc(OC)ccc2OC)cc1`, the inhibition was 4.04%.

For the compound `CC(=O)Nc1ccc2nc(SCC(=O)N3CCOCC3)sc2c1`, the inhibition is 2.3%.

Take `CCOC(=O)c1ccc(C(=O)OCC)nc1`: the inhibition was -0.25%.

With `O=C(Nc1ccc(N2CCCCCC2)cc1)c1ccccc1Cl`, the inhibition was -5.82%.

As for `CCc1nn(C(C)C(=O)N2CCc3ccccc3C2)c(=O)c2cc3occc3n12` (stereo unspecified), the inhibition was 2.28%.

For the compound `CCOc1c(OC(C)=O)ccc(/C=C2\N=C(SCC)SC2=O)c1[N+](=O)[O-]`, the inhibition is 9.88%.

Turning to `Nc1nc(COc2ccc3ccccc3c2)cs1`, the inhibition was -0.25%.

With `Cc1c(C)c2ccc(Oc3ccc([N+](=O)[O-])cc3C(F)(F)F)c(C)c2oc1=O`, the inhibition was 6.61%.

As to `COc1cc(/C=C2\SC(=Nc3ccccc3)N(CCc3c[nH]c4ccccc34)C2=O)ccc1OC(C)C(=O)O` (stereo unspecified), the inhibition was 16.3%.

On to `O=C(O)CCC(=O)N1N=C(c2ccco2)CC1c1cccs1` (stereo unspecified), for which the inhibition was -6.29%.
